Measured values: PubChem BioAssay AID1159580 (chemical genetic matrix, 2015)
Where “and” joins values, the source holds several entries; their conditions need not be identical. Equal entries are not always repeated. Screen size: about 5,500 compounds; about 2,000 (36%) were called active. Roughly 18% stayed inconclusive and do not appear here. No stated cut-off is given here; in the data, active means normalized growth mostly below about 0.91 (no sharp cut-off); inconclusive means no clear call, values can overlap the other calls; inactive means mostly above about 0.92. This is one part of the list.

Experiment: chemical genetic growth profiling, strain panel (AID 1159580);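 further: tested at 20 µM; growth read once vehicle control cultures reached saturation at 30 °C; 1 = growth at the plate median or of vehicle wells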
Settings: S. cerevisiae deletion strains, growth OD

Measured: normalized growth

NC(=O)c1cnccn1
inactive: locus YAL013W, strain DEP1, stronger effect = lower value 1.01 and 1.02 | locus YAL021C, strain ccr4, stronger effect = lower value 0.992 | locus YAL026C, strain drs2, stronger effect = lower value 1.01 | locus YAL030W, strain snc1, stronger effect = lower value 0.996 | locus YAL040C, strain CLN3, stronger effect = lower value 1 | locus YBL061C, strain skt5, stronger effect = lower value 0.988 | locus YBR009C, strain hhf1, stronger effect = lower value 1.01 | locus YBR021W, strain FUR4, stronger effect = lower value 1.02 | locus YBR023C, strain chs3, stronger effect = lower value 1.01 | locus YBR171W, strain sec66, stronger effect = lower value 0.968 | locus YBR229C, strain ROT2, stronger effect = lower value 1 | locus YBR231C, strain swc5, stronger effect = lower value 0.984 | locus YBR279W, strain paf1, stronger effect = lower value 1 | locus YCL011C, strain gbp2, stronger effect = lower value 1 | locus YCL016C, strain dcc1, stronger effect = lower value 1.01 | locus YCL029C, strain bik1, stronger effect = lower value 1 | locus YCL061C, strain MRC1 (second series), stronger effect = lower value 1.01 | locus YCL069W, strain vba3, stronger effect = lower value 1 | locus YCR088W, strain abp1, stronger effect = lower value 0.981 | locus YDL005C, strain med2, stronger effect = lower value 0.974 | locus YDL035C, strain GPR1, stronger effect = lower value 1.01 | locus YDL040C, strain nat1, stronger effect = lower value 0.984 | locus YDL074C, strain BRE1, stronger effect = lower value 1 | locus YDL101C, strain DUN1, stronger effect = lower value 1.01 | locus YDL134C, strain PPH21, stronger effect = lower value 1.01 | locus YDL185W, strain tfp1, stronger effect = lower value 1.02 | locus YDL192W, strain arf1, stronger effect = lower value 1.01 | locus YDR001C, strain nth1, stronger effect = lower value 0.996 | locus YDR069C, strain doa4, stronger effect = lower value 0.982 | locus YDR101C, strain arx1, stronger effect = lower value 1 | locus YDR137W, strain rgp1, stronger effect = lower value 0.98 | locus YDR150W, strain NUM1, stronger effect = lower value 0.993 and 1 | locus YDR159W, strain sac3, stronger effect = lower value 1 | locus YDR162C, strain NBP2, stronger effect = lower value 1.01 | locus YDR195W, strain ref2 0.905 | locus YDR297W, strain sur2, stronger effect = lower value 0.994 | locus YDR318W, strain mcm21, stronger effect = lower value 1.02 | locus YDR334W, strain swr1, stronger effect = lower value 0.98 | locus YDR335W, strain msn5, stronger effect = lower value 0.99 | locus YDR363W, strain ESC2, stronger effect = lower value 0.964 | locus YDR388W, stronger effect = lower value 1.01 | locus YDR392W, strain spt3, stronger effect = lower value 1.05 | locus YDR502C, strain sam2, stronger effect = lower value 1.01 | locus YEL003W, strain gim4, stronger effect = lower value 0.992 | locus YEL037C, strain rad23, stronger effect = lower value 0.995 | locus YEL061C, strain CIN8 (second series), stronger effect = lower value 0.994 | locus YEL061C, strain CIN8, stronger effect = lower value 1 | locus YER002W, strain NOP16, stronger effect = lower value 1.01 | locus YER015W, strain faa2, stronger effect = lower value 0.995 | locus YER016W, strain bim1, stronger effect = lower value 1 | locus YER110C, stronger effect = lower value 0.995 | locus YER111C, strain swi4, stronger effect = lower value 0.993 | locus YER155C, strain BEM2 (second series), stronger effect = lower value 0.955 | locus YER155C, strain BEM2, stronger effect = lower value 1.01 | locus YER167W, strain BCK2, stronger effect = lower value 1.01 | locus YFR010W, strain ubp6, stronger effect = lower value 0.979 | locus YGL078C, strain dbp3, stronger effect = lower value 0.993 | locus YGL086W, strain mad1, stronger effect = lower value 1.02 | locus YGL167C, strain pmr1, stronger effect = lower value 0.987 | locus YGL173C, strain kem1, stronger effect = lower value 0.983 | locus YGL227W, strain vid30, stronger effect = lower value 0.991 | locus YGL240W, strain doc1, stronger effect = lower value 0.959 | locus YGL248W, strain PDE1, stronger effect = lower value 1 | locus YGL253W, strain hxk2, stronger effect = lower value 1.02 | locus YGR135W, strain pre9, stronger effect = lower value 0.996 | locus YGR229C, strain SMI1, stronger effect = lower value 1.03 and 1.02 | locus YGR252W, strain gcn5, stronger effect = lower value 0.988 | locus YHR013C, strain ard1, stronger effect = lower value 0.966 | locus YHR027C, strain rpn1, stronger effect = lower value 0.995 | locus YHR030C, strain SLT2, stronger effect = lower value 1 and 1.07 | locus YHR079C, strain IRE1 (second series), stronger effect = lower value 1.01 | locus YHR079C, strain IRE1, stronger effect = lower value 1.03 | locus YHR094C, strain hxt1, stronger effect = lower value 0.999 | locus YHR129C, strain ARP1, stronger effect = lower value 0.996 | locus YHR142W, strain chs7, stronger effect = lower value 0.992 | locus YHR200W, strain rpn10, stronger effect = lower value 1 | locus YIL066C, strain RNR3, stronger effect = lower value 1.01 | locus YIL073C, strain SPO22, stronger effect = lower value 1.06 | locus YIL125W, strain kgd1, stronger effect = lower value 0.999 | locus YIR030C, strain dcg1, stronger effect = lower value 1 | locus YJL092W, strain hpr5, stronger effect = lower value 0.974 | locus YJL095W, strain BCK1 (second series), stronger effect = lower value 0.995 | locus YJL095W, strain BCK1, stronger effect = lower value 0.997 and 1.06 | locus YJL115W, strain asf1, stronger effect = lower value 0.995 | locus YJL129C, strain trk1, stronger effect = lower value 0.981 | locus YJL134W, strain LCB3, stronger effect = lower value 1.01 | locus YJL154C, strain vps35, stronger effect = lower value 0.991 | locus YJL164C, strain tpk1, stronger effect = lower value 1.01 | locus YJL166W, strain qcr8, stronger effect = lower value 0.969 | locus YJL168C, strain set2, stronger effect = lower value 1.01 | locus YJL187C, strain SWE1 (second series), stronger effect = lower value 1.01 | locus YJR043C, strain POL32, stronger effect = lower value 1 | locus YJR066W, strain TOR1, stronger effect = lower value 1
